We go through seven compounds from PubChem BioAssay (Tox21).

Values without a mark were called inactive. Inconclusive results are not listed. Active and inactive are the calls of the source. Unless noted, calls come from the whole dose curve.

Experiment [1] in a line: Nuclear factor erythroid 2-related factor 2/antioxidant responsive element (Nrf2/ARE) small molecule agonists: qHTS cell viability counter screen in human keratinocytes (AID 1919968; active = well fitted curve in the direction sought with a large enough effect in the repeat runs; an effect the other way counts as inactive or inconclusive; note: nearly all actives have a fitted effect of over 55% in size). The essentials:
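Seed 1,500 KeratinoSens cells per well, then incubate 5 h at 37 C/5% CO2. Add compounds in DMSO and incubate 23 h. Add CellTiter-Fluor, wait 1 h and read fluorescence.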

Experiment [2] in a line: Nuclear factor erythroid 2-related factor 2/antioxidant responsive element (Nrf2/ARE) small molecule agonists: luciferase reporter gene qHTS assay in human keratinocytes (AID 1919969). Note: nearly all actives have a fitted effect of over 35% in size. Note: potency is the fitted concentration of half-maximal effect.
The target in experiment [3] is Gonadotropin-releasing hormone receptor (Homo sapiens) (UniProt P30968). The experiment in a line: Human gonadotropin-releasing hormone receptor (GnRHR) small molecule agonists, calcium flux assay in GnRHR-HEK293 cells (AID 1920063). Note: nearly all actives have a fitted effect of over 35% in size. The method, boiled down: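 Cells: HEK293 stably expressing human GnRHR. Steps: overnight (18 h) culture, 1 h calcium dye loading at 37 C, compound addition, kinetic fluorescence read at 480/540 nm. Each compound tested at 15 concentrations in triplicate.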
Sequence of Gonadotropin-releasing hormone receptor (Homo sapiens) (P30968 whole entry, looked up): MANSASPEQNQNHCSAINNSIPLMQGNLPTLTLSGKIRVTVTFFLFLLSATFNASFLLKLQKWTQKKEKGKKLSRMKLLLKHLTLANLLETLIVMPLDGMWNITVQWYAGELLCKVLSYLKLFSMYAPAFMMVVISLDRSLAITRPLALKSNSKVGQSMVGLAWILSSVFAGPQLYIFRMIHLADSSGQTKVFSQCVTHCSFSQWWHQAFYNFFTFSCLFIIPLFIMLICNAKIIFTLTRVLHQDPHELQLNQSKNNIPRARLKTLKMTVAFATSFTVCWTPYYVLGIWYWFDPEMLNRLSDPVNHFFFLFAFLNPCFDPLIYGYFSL

The target of experiment [4] is KiSS-1 receptor (Homo sapiens) (UniProt Q969F8). The experiment is described as follows: Human kisspeptin (KISS1R) small molecule agonists, calcium flux assay in KISS1R-HEK293 cells (AID 1920064; active = well fitted curve in the direction sought with a large enough effect in the repeat runs; an effect the other way counts as inactive or inconclusive). The essentials: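 Cells plated and incubated 18 h; dye added, 1 h at 37 C; compounds in DMSO pinned in; signal read at 480/540 nm every second for 3 min. Each compound tested at 15 concentrations in triplicate.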
Sequence of KiSS-1 receptor (Homo sapiens) (Q969F8 whole entry, looked up): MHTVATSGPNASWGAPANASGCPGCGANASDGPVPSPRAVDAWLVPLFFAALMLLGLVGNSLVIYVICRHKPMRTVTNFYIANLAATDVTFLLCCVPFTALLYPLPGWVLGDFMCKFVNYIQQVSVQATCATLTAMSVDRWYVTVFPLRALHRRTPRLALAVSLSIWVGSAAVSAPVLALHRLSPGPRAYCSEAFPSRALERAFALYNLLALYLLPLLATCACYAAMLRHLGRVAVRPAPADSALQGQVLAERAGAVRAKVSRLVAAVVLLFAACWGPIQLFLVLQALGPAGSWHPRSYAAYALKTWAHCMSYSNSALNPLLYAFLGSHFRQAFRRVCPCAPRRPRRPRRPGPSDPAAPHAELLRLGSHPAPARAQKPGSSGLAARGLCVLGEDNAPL

Experiment [5] in a line: G protein-coupled receptor (GPCR) small molecule agonists, calcium flux assay: HEK293 wild type cell line counter screen (AID 1920065). The method, boiled down:
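Counter-screen of the Tox21 10K library for non-specific calcium release: dye-loaded cells received compounds in DMSO and were monitored by kinetic fluorescence (480/540 nm, 3 min). Fifteen concentrations, run in triplicate.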

A short description of experiment [6]: p53 small molecule agonists, cell-based qHTS assay with rat liver microsomes (AID 1963578). The method, boiled down:
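Metabolic activation by rat liver microsomes and NADPH, each 0.5 mg/mL final, added right after compounds to p53RE-bla reporter cells (4,000/well, plated 5 h earlier). 16 h at 37 C, then LiveBLAzer substrate for 2 h at room temperature in the dark; fluorescence read-out.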

Experiment [7] is described as follows: p53 small molecule agonists, cell-based qHTS assay with rat liver microsomes: qHTS cell viability counter screen (AID 1963580). Note: nearly all actives have a fitted effect of over 45% in size. The method, boiled down: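 Intracellular ATP, by CellTiter-Glo luminescence, defines viability. HCT-116 p53RE-bla cells, 4,000 per well, were compound-treated in the presence of rat liver microsomes and NADPH for 16 h at 37 C.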
Experiment [8] is described as follows: p53 small molecule agonists, cell-based qHTS assay: qHTS cell viability counter screen (AID 1963581). Note: nearly all actives have a fitted effect of over 45% in size. The method, boiled down:
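Cells: HCT-116 with p53 response element-driven beta-lactamase. Treatment: 16 h, 37 C, compounds in DMSO. Read: CellTiter-Glo luminescence after 30 min RT.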

The nature of experiment [9]: p53 small molecule agonists, cell-based qHTS assay (AID 1963582; active = well fitted activation curve with a large enough effect in the signal ratio in the repeat runs, not every such curve was filed as active; the % refers to the signal ratio). The method, boiled down: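 Quantitative HTS in p53RE-bla cells: after a 5 h settling period, compounds delivered in DMSO were left on cells for 16 h at 37 C, and reporter induction was measured as fluorescence following 2 h substrate loading.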
Experiment [10] deals with 5-hydroxytryptamine receptor 2A (Homo sapiens) (UniProt P28223). The experiment in a line: 5-hydroxytryptamine receptor 2A (HTR2A) small molecule antagonists, cell-based qHTS assay (AID 1963586). Note: nearly all actives have a fitted effect of over 45% in size. Note: potency is the fitted concentration of half-maximal effect. The essentials:
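Antagonist-mode intracellular calcium assay: DOI (4 nM) added after 5 min compound pre-incubation at room temperature to dye-loaded HTR2A-CHO cells. Fluorescence followed for 3 min, sampled every second.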

The target in experiment [11] is Muscarinic acetylcholine receptor M1 (Homo sapiens) (UniProt P11229). The experiment is described as follows: Cholinergic receptor muscarinic 1 (CHRM1) small molecule antagonists, cell-based qHTS assay (AID 1963588). Note: nearly all actives have a fitted effect of over 40% in size. The essentials: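 CHRM1-CHO calcium-flux assay, antagonist mode. Cells were seeded 18 h, dye-loaded 1 h at 37 C and given compound for 5 min at RT, then acetylcholine was added at 50nM. FDSS fluorescence was read 3 min; 15 concentrations, three runs.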
Sequence of Muscarinic acetylcholine receptor M1 (Homo sapiens) (P11229 whole entry, looked up): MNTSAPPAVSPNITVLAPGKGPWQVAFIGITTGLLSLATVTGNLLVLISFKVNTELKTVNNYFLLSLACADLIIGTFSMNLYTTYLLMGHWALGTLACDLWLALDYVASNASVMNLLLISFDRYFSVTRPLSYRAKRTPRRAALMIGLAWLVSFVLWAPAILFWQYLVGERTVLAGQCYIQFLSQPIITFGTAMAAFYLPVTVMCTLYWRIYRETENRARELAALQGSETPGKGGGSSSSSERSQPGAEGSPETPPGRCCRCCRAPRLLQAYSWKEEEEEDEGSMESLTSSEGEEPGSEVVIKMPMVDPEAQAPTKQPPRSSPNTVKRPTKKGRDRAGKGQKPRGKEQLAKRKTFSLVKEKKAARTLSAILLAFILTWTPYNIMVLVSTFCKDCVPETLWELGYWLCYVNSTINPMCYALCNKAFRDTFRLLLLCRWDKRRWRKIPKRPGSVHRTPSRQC

Experiment [12] is described as follows: cAMP Responsive Elements (CRE) small molecule agonists, cell-based qHTS assay (AID 1963590). The method, boiled down:
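Agonist mode qHTS in CRE-bla HEK 293T cells: compounds dosed from DMSO for 3 h at 37 C/5% CO2, followed by LiveBLAzer B/G FRET substrate for 2 h at room temperature.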

The target of experiment [13] is D(2) dopamine receptor (Homo sapiens) (UniProt P14416). The experiment is described as follows: Dopamine D2 receptor (DRD2) small molecule agonists, cell-based qHTS assay (AID 1963594). Note: nearly all actives have a fitted effect of over 35% in size. The method, boiled down: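 cAMP accumulation in DRD2-HEK293 cells measured by HTRF after 1 h detection; compounds added 10 min before NKH477 (200nM […]) forskolin-analogue stimulation, 30 min at room temperature, with Ro20-1724 present at 0.1 mM final.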
Sequence of D(2) dopamine receptor (Homo sapiens) (P14416 whole entry, looked up): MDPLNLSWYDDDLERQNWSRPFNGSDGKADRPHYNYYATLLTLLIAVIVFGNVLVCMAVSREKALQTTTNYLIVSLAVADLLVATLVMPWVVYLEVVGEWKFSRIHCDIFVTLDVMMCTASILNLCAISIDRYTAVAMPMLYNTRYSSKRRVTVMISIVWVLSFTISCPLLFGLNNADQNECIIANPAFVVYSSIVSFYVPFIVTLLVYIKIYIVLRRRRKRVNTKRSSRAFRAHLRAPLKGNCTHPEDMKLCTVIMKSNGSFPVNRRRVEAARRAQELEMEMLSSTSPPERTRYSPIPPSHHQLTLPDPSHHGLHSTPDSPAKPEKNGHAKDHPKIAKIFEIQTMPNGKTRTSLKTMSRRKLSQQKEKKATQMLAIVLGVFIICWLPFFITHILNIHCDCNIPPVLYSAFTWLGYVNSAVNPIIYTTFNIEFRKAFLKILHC

Experiment [14] has the same target. The experiment is described as follows: Dopamine D2 receptor (DRD2) small molecule antagonists, cell-based qHTS assay (AID 1963595; active = well fitted inhibition curve with a large enough effect in the signal ratio in the repeat runs, with a control signal flat; the % refers to the signal ratio). The method, boiled down: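 DRD2-HEK293; 0.1 mM Ro20-1724; cpd 10 min RT; NKH477 200 nM + quinpirole 12 nM, 30 min RT; HTRF cAMP (cAMP-d2/anti-cAMP cryptate), 665/620 nm ratio after 1 h.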
A short description of experiment [15]: p53 small molecule agonists, cell-based qHTS assay with human liver microsomes (AID 1963577).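 Note: p53 response element beta-lactamase reporter cells with liver microsomes plus NADPH.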 The essentials:
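With metabolic activation: human liver microsomes (0.5 mg/mL final) plus NADPH (0.5 mg/mL final) added alongside compounds to p53RE-bla cells; 16 h 37 C exposure; beta-lactamase read by LiveBLAzer fluorescence.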

The nature of experiment [16]: p53 small molecule agonists, cell-based qHTS assay with human liver microsomes: qHTS cell viability counter screen (AID 1963579). Note: nearly all actives have a fitted effect of over 45% in size. The essentials: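 Metabolic activation used human liver microsomes and NADPH, both 0.5 mg/mL final, over 16 hours at 37 C on p53RE-bla cells (4,000/well). Cytotoxicity measured by CellTiter-Glo luminescence, 30 min at room temperature.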

In experiment [17] the target is 5-hydroxytryptamine receptor 2A (Homo sapiens) (UniProt P28223). The experiment in a line: 5-hydroxytryptamine receptor 2A (HTR2A) small molecule agonists, cell-based qHTS assay (AID 1963587). Note: nearly all actives have a fitted effect of over 30% in size. The essentials:
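Kinetic calcium-flux fluorescence (2 min, 1 sec intervals) after compound addition in agonist mode. HTR2A-CHO cells were cultured 18 h, then dye-loaded 1 h at 37 C.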

Experiment [18] deals with Muscarinic acetylcholine receptor M1 (Homo sapiens) (UniProt P11229). The experiment in a line: Cholinergic receptor muscarinic 1 (CHRM1) small molecule agonists, cell-based qHTS assay (AID 1963589). Note: nearly all actives have a fitted effect of over 35% in size. The method, boiled down:
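Agonist-mode qHTS in CHO cells stably carrying human muscarinic M1. Intracellular calcium is tracked by fluorescence every second after compound transfer; each compound runs at 15 concentrations in three independent runs.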

The nature of experiment [19]: cAMP Responsive Elements (CRE) small molecule antagonists, cell-based qHTS assay (AID 1963591; active = well fitted inhibition curve with a large enough effect in the signal ratio in the repeat runs, not every such curve was filed as active; the % refers to the signal ratio). The method, boiled down: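 Antagonist mode: test compounds are co-incubated with the adenylyl cyclase activator NKH477 (0.25 uM final) on CRE-bla HEK293T cells for 3 h at 37 °C, followed by LiveBLAzer substrate loading.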
Experiment [20] has as its target Beta-2 adrenergic receptor (Homo sapiens) (UniProt P07550). The experiment is described as follows: Adrenergic beta2 receptor (ADRB2) small molecule antagonists, cell-based qHTS assay (AID 1963592). Note: series mostly up to about 92 µM; nearly all actives have a fitted effect of over 50% in size. The method, boiled down: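 Cells (CHO, stable ADRB2 overexpression) incubated 18-20hr at 37C; compounds added from DMSO; agonist mix (1nM isoproterenol, 100uM IBMX, 25uM Ro-20-1724) added; 0.5hr RT; d2-cAMP and anti-cAMP-cryptate added; 1hr RT; 665/615 nm read.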

Sequence of Beta-2 adrenergic receptor (Homo sapiens) (P07550 whole entry, looked up): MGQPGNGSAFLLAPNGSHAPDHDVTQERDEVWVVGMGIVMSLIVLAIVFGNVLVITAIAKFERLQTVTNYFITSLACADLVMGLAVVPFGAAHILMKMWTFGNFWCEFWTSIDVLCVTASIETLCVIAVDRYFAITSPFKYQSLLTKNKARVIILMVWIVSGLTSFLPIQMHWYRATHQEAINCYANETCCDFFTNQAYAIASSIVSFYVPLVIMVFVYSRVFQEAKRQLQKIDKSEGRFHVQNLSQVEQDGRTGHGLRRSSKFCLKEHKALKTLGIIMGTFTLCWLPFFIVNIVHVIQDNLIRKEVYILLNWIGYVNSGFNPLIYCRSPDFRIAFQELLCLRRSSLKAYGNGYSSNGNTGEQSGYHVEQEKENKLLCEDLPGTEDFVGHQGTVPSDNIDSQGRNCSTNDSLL
Sequence of 5-hydroxytryptamine receptor 2A (Homo sapiens) (P28223 whole entry, looked up): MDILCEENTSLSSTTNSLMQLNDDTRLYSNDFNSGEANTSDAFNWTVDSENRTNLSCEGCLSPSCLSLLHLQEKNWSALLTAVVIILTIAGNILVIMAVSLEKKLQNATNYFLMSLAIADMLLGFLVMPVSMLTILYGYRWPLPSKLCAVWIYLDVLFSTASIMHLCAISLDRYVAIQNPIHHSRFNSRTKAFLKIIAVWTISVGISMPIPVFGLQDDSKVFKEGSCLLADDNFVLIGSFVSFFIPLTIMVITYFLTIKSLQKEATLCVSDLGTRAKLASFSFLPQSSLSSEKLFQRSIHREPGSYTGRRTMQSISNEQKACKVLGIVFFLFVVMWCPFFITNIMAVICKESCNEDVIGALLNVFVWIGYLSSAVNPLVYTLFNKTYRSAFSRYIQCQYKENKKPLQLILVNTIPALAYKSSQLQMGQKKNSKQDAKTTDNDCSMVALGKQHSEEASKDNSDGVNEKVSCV

Take `CCCCCCCC(C)=O`: the Potency result in experiment [1], in experiment [2], in [3], in experiment [6], in experiment [7] and in experiment [8] was “inactive” each time. Moreover, the Potency result in experiment [9], in experiment [10], in experiment [11], in experiment [12], in experiment [13] and in experiment [14] was “inactive” throughout. Besides, the result in experiment [4] and in experiment [5] was inactive.
`Cc1ccc(C)c(N)c1`: the Potency result in [1], in experiment [2], in experiment [3], in experiment [15], in experiment [6] and in experiment [16] was “inactive” in each case. Moreover, the Potency entry in [7], in experiment [8], in [10], in experiment [17], in experiment [11] and in experiment [18] was “inactive” throughout. Also, the Potency entry in experiment [12], in experiment [19], in experiment [20], in experiment [13] and in experiment [14] was “inactive” throughout. In addition, the result in experiment [4] was inactive.
Consider `CC(C(O)c1ccc(O)cc1)N1CCC(Cc2ccccc2)CC1` (centres undefined), for which the Potency entry in experiment [1], in experiment [2], in experiment [3], in experiment [15], in experiment [6] and in experiment [16] was “inactive” in each case. Besides, the Potency result in experiment [7], in [8], in [9], in experiment [17], in experiment [18] and in experiment [12] was “inactive” in each case. Also, the Potency entry in experiment [19] and in experiment [14] was “inactive” in each case. Further, in experiment [4], the result was inactive. For the same compound, in experiment [10], the Potency is 16.3 µM (active).
Turning to `COC(=O)CS`, the Potency entry in experiment [1], in [3], in experiment [15], in [6], in [16] and in experiment [7] was “inactive” throughout. The Potency result in experiment [8], in experiment [9], in [17], in experiment [11], in experiment [18] and in [12] was “inactive” in each case. Further, the Potency entry in experiment [20], in [13] and in [14] was “inactive” each time. The Potency in [2] was 52.4 µM (active). In experiment [4], the result was inactive.
For `Cn1c(=O)c2c(ncn2CC(O)CO)n(C)c1=O` (centres undefined), the Potency result in experiment [1], in [2], in [3], in experiment [15], in experiment [6] and in experiment [16] was “inactive” throughout. Further, the Potency result in [7], in experiment [8], in experiment [9], in [12], in experiment [19] and in experiment [20] was “inactive” each time. Besides, the Potency result in experiment [13] and in [14] was “inactive” each time. In [4], the result was inactive.
Take `N#CCC(=O)NN`: the Potency entry in experiment [1], in experiment [2], in experiment [3], in [15], in experiment [6] and in experiment [16] was “inactive” throughout. The Potency entry in experiment [7], in experiment [8], in experiment [9], in experiment [17], in experiment [11] and in experiment [18] was “inactive” each time. The Potency entry in [19], in experiment [20], in [13] and in experiment [14] was “inactive” in each case. Besides, the result in experiment [4] was inactive.
Turning to `O=C(OCc1ccccc1)C(=O)OCc1ccccc1`, the Potency result in [1], in experiment [2], in experiment [3], in experiment [15], in experiment [6] and in [16] was “inactive” each time. Also, the Potency result in [7], in [8], in [9], in experiment [17], in [11] and in experiment [18] was “inactive” throughout. Further, the Potency result in experiment [12], in experiment [19], in experiment [13] and in experiment [14] was “inactive” each time. Moreover, in [4], the outcome was inactive.
